Measured values: PubChem BioAssay (NCATS)
Inconclusive results are not listed. Activity calls are given as the source filed them. Unless noted, calls follow the shape of the dose curve; as a rule, active = well fitted curve in the direction sought with a large enough effect; inconclusive = small, poorly fitted or top-dose-only effect, or another doubt; inactive = no such curve, though single readings can be large; an effect the other way counts as inactive or inconclusive.

Assays:
[1] = target: Lysosomal acid glucosylceramidase (Homo sapiens) (UniProt P04062); test: Glucocerebrosidase-p2 (AID 348; in the data active = potency below about 10 µM; also: potency is read from the fitted curve at half-maximal effect); details: purified GBA, blue fluorogenic substrate, 40 min
Lysosomal acid glucosylceramidase (Homo sapiens), sequence (P04062 whole entry, looked up): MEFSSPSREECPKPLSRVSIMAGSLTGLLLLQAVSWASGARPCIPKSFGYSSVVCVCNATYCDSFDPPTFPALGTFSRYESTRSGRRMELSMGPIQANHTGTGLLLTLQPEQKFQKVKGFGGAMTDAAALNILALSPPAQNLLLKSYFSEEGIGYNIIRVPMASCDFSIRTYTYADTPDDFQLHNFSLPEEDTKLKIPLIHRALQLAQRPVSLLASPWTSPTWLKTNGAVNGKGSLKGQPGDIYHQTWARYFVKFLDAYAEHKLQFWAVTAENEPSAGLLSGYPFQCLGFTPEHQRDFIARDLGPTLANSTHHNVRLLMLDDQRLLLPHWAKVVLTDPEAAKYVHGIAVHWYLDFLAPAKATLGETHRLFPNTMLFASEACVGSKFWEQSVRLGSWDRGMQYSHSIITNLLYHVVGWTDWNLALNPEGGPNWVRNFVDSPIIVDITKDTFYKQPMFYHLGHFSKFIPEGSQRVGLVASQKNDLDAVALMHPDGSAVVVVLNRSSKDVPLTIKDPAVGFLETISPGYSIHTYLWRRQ
In short: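 Normal human glucocerebrosidase (0.2 nM) with blue fluorogenic substrate (80 uM final) in citrate/phosphate pH 5.9 with 10mM sodium taurocholate, 0.01% tween-20; 40 min RT, NaOH/glycine stop; fluorescence Ex 365/Em 440; AC50 from a titration from 0.6 nM upwards.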

[2] = AP1 Signaling Pathway (AID 357; active = well fitted curve in either direction with a large enough effect, not every such curve was filed as active;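 also: ME-180 reporter cells stimulated with EGF at its EC50 level; % is scaled to controls: 0 for no effect and ±100 for the full control effect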); details: ME-180 AP-1-bla reporter, EGF-induced, beta-lactamase ratio, 5 h; at 7.69 µM (top of the series) unless noted
In short: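 A ratiometric CCF4 readout (405 nm excitation; 460 and 530 nm emission) quantified AP-1-driven beta-lactamase in ME-180 cells after 5 h with compound and EC50 EGF; AC50 values were derived for activators and inhibitors.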

[3] = NFAT Signaling Pathway (AID 444; active = well fitted curve in either direction with a large enough effect, not every such curve was filed as active;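 also: carbachol stimulus at about its EC50 of 1 µM final; % is scaled to controls: 0 for no effect and ±100 for the full control effect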); details: Jurkat NFAT-bla M1, carbachol, beta-lactamase ratio, 5 h; at 7.69 µM (top of the series) unless noted
In short: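 Jurkat cells with NFAT-driven β-lactamase reporter and co-expressed M1 receptor, stimulated with carbachol (final 1 uM, ~EC50), compound titration, 5 h at 37 °C. CCF4 loaded 1 h at RT; 460/530 nm ratio gave %activity and AC50.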

[4] = Stat Signaling Pathway (AID 446; active = well fitted curve in either direction with a large enough effect, not every such curve was filed as active;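 also: ME-180 cervical cancer cells given 40 pM IL-6 alongside compound; SIE-controlled beta-lactamase reporter measured as 460/530 nm FRET emission ratio; % is scaled to controls: 0 for no effect and ±100 for the full control effect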); details: ME-180 SIE beta-lactamase reporter, IL-6 stimulated, 5 h; at 7.69 µM (top of the series) unless noted
In short: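 FRET read-out (405 nm excitation, 460/530 nm emission) of a beta-lactamase reporter under a STAT-inducible element in ME-180 cervical carcinoma cells. Cells with compound receive 40 pM IL-6 for 5 h. Values are normalised to AC90 stimulation and AC90 JAK-inhibitor controls.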

[5] = target: Glucocorticoid receptor (Homo sapiens) (UniProt P04150); test: GR-GFP Redistribution (AID 450;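 active = compounds whose dose series gives a full or clear partial fitted curve of increased nuclear translocation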; also: potency is read from the fitted curve at half-maximal effect); details: U2OS GR-GFP nuclear translocation, laser cytometry, 2 h
Glucocorticoid receptor (Homo sapiens), sequence (P04150 whole entry, looked up, the tested form may be a part): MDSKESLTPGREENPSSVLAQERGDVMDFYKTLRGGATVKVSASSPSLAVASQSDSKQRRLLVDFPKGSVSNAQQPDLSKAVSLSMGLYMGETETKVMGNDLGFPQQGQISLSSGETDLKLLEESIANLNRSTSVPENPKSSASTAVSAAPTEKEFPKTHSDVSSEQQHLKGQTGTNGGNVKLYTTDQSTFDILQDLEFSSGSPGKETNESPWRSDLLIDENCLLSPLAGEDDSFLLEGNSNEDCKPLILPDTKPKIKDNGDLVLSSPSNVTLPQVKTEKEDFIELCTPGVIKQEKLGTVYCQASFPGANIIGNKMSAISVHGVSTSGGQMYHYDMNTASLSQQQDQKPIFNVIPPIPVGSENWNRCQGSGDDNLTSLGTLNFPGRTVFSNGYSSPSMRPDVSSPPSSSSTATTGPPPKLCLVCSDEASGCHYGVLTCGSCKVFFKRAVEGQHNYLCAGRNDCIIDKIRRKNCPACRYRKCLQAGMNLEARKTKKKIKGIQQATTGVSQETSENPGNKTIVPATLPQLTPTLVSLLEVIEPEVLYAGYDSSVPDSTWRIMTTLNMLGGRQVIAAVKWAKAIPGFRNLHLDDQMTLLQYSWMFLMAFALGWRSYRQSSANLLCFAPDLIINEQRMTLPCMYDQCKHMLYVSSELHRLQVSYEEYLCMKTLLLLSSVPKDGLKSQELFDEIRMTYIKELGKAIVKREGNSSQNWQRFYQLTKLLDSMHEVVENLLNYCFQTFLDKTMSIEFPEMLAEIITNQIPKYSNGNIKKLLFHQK

[6] = target: Mitogen-activated protein kinase 10 (Mus musculus) (UniProt Q61831); test: JNK3 AlphaScreen Assay (AID 530; active = well fitted curve in either direction with a large enough effect, not every such curve was filed as active;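 also: kinase came from lysate of stimulated human HepG2 cells; signal reports phosphorylation of biotinylated GST-cJun 1-79 at Ser73 with 10 µM ATP; % is scaled to controls: 0 for no effect and ±100 for the full control effect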); details: JNK3 lysate, c-Jun phosphorylation; series mostly up to 57.1 µM
In short: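 HepG2 lysate (IL-1b/TNFa pre-activated) + biotin-GST-cJun 1-79 + anti-pSer73 cJun; cpd titration, 15 min RT; ATP 10 uM start; Tris pH 7.6, MgCl2, DTT, vanadate; beads in EDTA buffer; AlphaScreen.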

[7] = target: 3',5'-cyclic-AMP phosphodiesterase 4B (Homo sapiens) (UniProt Q07343); test: qHTS Assay for Inhibitors of PDE-IV (AID 607; active = well fitted activation curve with a large enough effect in the main read-out, with a control signal flat, not every such curve was filed as active; also: % of control where 0% means no effect); details: HEK293 ACTOne CNG channel cells, membrane potential fluorescence; series mostly up to 22.9 µM
3',5'-cyclic-AMP phosphodiesterase 4B (Homo sapiens), sequence (Q07343 whole entry, looked up): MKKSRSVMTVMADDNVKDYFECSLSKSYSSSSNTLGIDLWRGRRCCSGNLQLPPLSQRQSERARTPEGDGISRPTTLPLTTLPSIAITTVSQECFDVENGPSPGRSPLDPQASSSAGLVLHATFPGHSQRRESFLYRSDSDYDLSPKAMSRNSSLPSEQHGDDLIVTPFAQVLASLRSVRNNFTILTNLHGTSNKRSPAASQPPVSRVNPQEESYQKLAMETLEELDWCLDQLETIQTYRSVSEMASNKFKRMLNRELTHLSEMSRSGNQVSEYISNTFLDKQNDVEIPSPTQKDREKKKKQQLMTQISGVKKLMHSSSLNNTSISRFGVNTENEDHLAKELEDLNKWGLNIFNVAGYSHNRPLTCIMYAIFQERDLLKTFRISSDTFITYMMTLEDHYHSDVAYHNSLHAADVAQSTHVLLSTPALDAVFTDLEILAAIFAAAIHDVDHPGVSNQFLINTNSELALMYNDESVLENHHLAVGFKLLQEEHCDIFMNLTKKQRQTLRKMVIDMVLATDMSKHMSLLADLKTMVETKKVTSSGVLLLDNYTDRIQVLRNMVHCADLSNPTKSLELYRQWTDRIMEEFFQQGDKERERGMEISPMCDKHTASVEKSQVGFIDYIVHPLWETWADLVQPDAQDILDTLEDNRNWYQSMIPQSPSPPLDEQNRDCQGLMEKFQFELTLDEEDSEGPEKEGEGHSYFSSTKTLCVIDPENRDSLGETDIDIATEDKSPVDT
In short: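 Cell-based read-out of cAMP via a modified cyclic nucleotide-gated channel and membrane potential dye (535/590 nm) in HEK293 cells expressing PDE4 endogenously. Compounds tested up to 22.9 uM final; 100 uM RO 20-1724 reference.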

[8] = qHTS Assay for Lipid Storage Modulators (AID 1519; calls by dose curve); details: Drosophila S3 cells, BODIPY lipid droplet/cell ratio, laser cytometry, cells loaded with oleic acid; for activity change, negative = inhibition: at 57.5 µM (top of the series)
In short: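 Cells seeded at 5,000 per well were treated with compounds over a concentration series and loaded with oleic acid (400 uM, as added). Lipid droplet fluorescence (488 nm excitation, 500-530 nm channel) was read by laser-scanning cytometry and normalized to 20 uM Triacsin C.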

[9] = target: Dual specificity protein kinase CLK4 (Homo sapiens) (UniProt Q9HAZ1); test: qHTS Assay for Inhibitors of CDC-like Kinase 4 (Kinase-Glo Assay) (AID 1770); details: recombinant Clk4, Kinase-Glo ATP depletion luminescence; series mostly up to 66.7 µM; also: % is scaled to controls: 0 for no effect and ±100 for the full control effect; nearly all actives have a fitted effect of over 65% in size
Dual specificity protein kinase CLK4 (Homo sapiens), sequence (Q9HAZ1 whole entry, looked up): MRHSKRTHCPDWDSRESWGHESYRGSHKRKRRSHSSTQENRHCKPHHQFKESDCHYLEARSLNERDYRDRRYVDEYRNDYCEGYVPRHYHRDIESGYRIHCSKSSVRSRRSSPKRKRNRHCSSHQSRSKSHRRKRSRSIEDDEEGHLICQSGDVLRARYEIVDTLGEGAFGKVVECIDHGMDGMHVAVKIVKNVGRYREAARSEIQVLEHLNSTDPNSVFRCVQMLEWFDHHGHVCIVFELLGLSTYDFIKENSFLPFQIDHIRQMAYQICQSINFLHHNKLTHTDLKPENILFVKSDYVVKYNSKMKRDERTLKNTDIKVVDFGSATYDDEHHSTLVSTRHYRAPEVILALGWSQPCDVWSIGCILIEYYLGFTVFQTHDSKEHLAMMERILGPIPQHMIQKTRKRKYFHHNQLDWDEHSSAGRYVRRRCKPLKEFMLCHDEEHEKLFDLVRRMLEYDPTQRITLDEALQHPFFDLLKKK
In short: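 Inhibition was judged from remaining ATP, measured by Ultra-Glo luciferase bioluminescence after Clk4 (25 nM) had acted on RS peptide at 1 uM ATP for 4.5 hours, room temperature.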

[10] = target: Dual specificity protein kinase CLK4 (Homo sapiens) (UniProt Q9HAZ1); test: qHTS Assay for Inhibitors of CDC-like Kinase 4 (ADP-Glo Assay) (AID 1771); details: recombinant CLK4, ADP-Glo luminescence; series mostly up to 80 µM; also: % is scaled to controls: 0 for no effect and ±100 for the full control effect; nearly all actives have a fitted effect of over 70% in size
In short: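 25 nM Clk4, 100 uM RS peptide, 1 uM ATP (final); 2 mM MgCl2, 0.5 mM EGTA, 2.5 mM DTT, 0.01% Triton X-100; 1 hr RT. ADP-Glo readout: ATP depletion 45 min, conversion/luciferase 30 min, luminescence.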

[11] = target: Dual specificity protein kinase CLK4 (Homo sapiens) (UniProt Q9HAZ1); test: qHTS Assay for Inhibitors of CDC-like Kinase 4 (ADP-FP Assay) (AID 1795); details: Transcreener ADP fluorescence polarization; series mostly up to 50 µM;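 also: recombinant human CLK4 phosphorylating RS repeat peptide at 1 µM ATP; % is scaled to controls: 0 for no effect and ±100 for the full control effect; nearly all actives have a fitted effect of over 60% in size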
In short: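 Inhibition of ADP formation by 6.25 nM Clk4 is measured using 1 uM ATP and 100 uM RS repeat peptide over one hour. Produced ADP displaces a fluorescent tracer from antibody, lowering polarization.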

[12] = target: Ubiquitin carboxyl-terminal hydrolase 1 (Homo sapiens) (UniProt O94782); test: Inhibitors of USP1/UAF1: Pilot qHTS (AID 504865); details: purified USP1/UAF1, Ub-rhodamine cleavage fluorescence; series mostly up to 54.9 µM;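 also: rhodamine fluorescence freed from ubiquitin-rhodamine substrate followed over time; top concentration of the series differs between compounds; % is scaled to controls: 0 for no effect and ±100 for the full control effect; nearly all actives have a fitted effect of over 35% in size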
Ubiquitin carboxyl-terminal hydrolase 1 (Homo sapiens), sequence (O94782 whole entry, looked up): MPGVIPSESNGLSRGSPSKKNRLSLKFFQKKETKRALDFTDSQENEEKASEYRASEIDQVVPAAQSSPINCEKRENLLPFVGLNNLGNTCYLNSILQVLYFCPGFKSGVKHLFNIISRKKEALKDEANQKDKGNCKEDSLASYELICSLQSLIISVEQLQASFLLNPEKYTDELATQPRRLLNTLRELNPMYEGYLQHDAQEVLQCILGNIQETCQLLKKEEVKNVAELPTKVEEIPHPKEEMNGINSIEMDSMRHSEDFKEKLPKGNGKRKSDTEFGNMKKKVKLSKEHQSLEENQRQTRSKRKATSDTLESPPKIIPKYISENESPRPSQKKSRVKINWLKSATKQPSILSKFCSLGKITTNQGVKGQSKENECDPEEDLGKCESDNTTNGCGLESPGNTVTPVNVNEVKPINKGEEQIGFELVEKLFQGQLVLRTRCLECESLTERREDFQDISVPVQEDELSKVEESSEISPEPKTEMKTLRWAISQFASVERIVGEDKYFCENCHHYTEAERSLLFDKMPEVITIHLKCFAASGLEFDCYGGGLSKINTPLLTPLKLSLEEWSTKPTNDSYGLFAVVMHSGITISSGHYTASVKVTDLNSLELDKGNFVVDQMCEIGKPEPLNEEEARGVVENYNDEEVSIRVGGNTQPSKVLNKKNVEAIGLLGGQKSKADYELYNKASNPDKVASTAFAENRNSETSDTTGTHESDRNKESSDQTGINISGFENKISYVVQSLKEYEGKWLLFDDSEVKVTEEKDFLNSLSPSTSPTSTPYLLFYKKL
In short: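 Kinetic fluorescence assay: 1nM USP1/UAF1, 15 min compound preincubation, then 150nM Ub-Rho; 480/540 nm.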

[13] = Primary qHTS for small molecule stabilizers of the endoplasmic reticulum resident proteome: Secreted ER Calcium Modulated Protein (SERCaMP) assay (AID 1508630); details: SH-SY5Y GLuc-SERCaMP (Gaussia luciferase released on ER calcium loss) secretion, thapsigargin, luminescence; series mostly up to 38.4 µM; also: % is scaled to controls: 0 for no effect and ±100 for the full control effect
In short: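 The SH-SY5Y reporter protocol was run at 3 concentrations up to 38.3 uM (primary) or 11 concentrations (follow-up): 16 h compound, 100 nM thapsigargin for 4 h, then extracellular luciferase luminescence.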

[14] = target: Glucocorticoid receptor (Homo sapiens) (UniProt P04150); test: GR-EFC Redistribution (AID 451; calls by dose curve; also: potency is read from the fitted curve at half-maximal effect); details: CHO-K1 GR-EFC translocation, beta-gal luminescence, 2 h
In short: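 CHO-K1 cells expressing nuclear EA and GR-ED fragments of b-gal; compounds titrated up to 46 uM final, 2 h at 37 C. GR nuclear translocation read as complemented b-gal luminescence after 1 h RT detection.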

[15] = qHTS Assay for Identification of Small Molecule Agonists for Hypoxia Response Element Signaling Pathway (AID 914; active = well fitted activation curve with a large enough effect in the signal ratio, with a control signal flat, not every such curve was filed as active; the % refers to the signal ratio; also: % of control where 0% means no effect); details: ME-180 (cervical carcinoma) HRE-bla reporter, beta-lactamase ratio, CoCl2, 17 h; activation: stronger effect = higher value
In short: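 AC50 values come from titration-series %Activity, taken as the 460/530nm ratio of CCF4 fluorescence (excitation 405nm). CellSensor HRE-bla ME-180 cells were treated 17 hours at 37 C with compound plus an EC50 level of CoCl2.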

[16] = measured here: cell count channel max response
[17] = measured here: lipid channel max response

Cn1c(=O)c(-c2ccc(Cl)cc2)nc2cnc(Nc3ccccc3)nc21
23.4%: max response [8, 16]
-1.32%: max response [8, 17]
inactive: Potency [1] > 11.4 µM | activity change, negative = inhibition [2] -22.9% | activity change, negative = inhibition [3] -8.39% | activity, negative = inhibition [4] -6.29% | Potency [5] > 9.22 µM | outcome [6] | Potency [7] | activity change, negative = inhibition [8] -14.5% | Potency [9] | Potency [10] | Potency [11] | Potency [12] | Potency [13]

CN1CCN(c2cc(-c3ccoc3)ncn2)CC1
27.8%: max response [8, 17]
23%: max response [8, 16]
inactive: Potency [1] > 11.4 µM | activity change, negative = inhibition [2] -1.21% | activity change, negative = inhibition [3] -3.33% | activity, negative = inhibition [4] 8.56% | Potency [5] > 46 µM | Potency [14] > 46 µM | outcome [6] | Potency [7] | activity change, negative = inhibition [8] 6.62% | Potency [9] | Potency [10] | Potency [11] | Potency [12] | Potency [13]

Cc1cnc(CNc2ncncc2-c2cccnc2)cn1
inactive: Potency [1] > 11.4 µM | activity change, negative = inhibition [2] 12.8% | activity change, negative = inhibition [3] -0.272% | activity, negative = inhibition [4] 0.806% | Potency [5] > 46 µM | outcome [6] | activity change, negative = inhibition [8] 5.94% | Potency [9] | Potency [10] | Potency [11] | Potency [12] | Potency [13]
33.4%: max response [8, 17]
29.4%: max response [8, 16]

Cc1ccccc1-c1cc(N2CCN(C)CC2)ncn1
3.49%: max response [8, 16]
inactive: Potency [1] > 11.4 µM | activity change, negative = inhibition [2] -0.925% | activity change, negative = inhibition [3] -7.69% | activity, negative = inhibition [4] -0.251% | Potency [5] > 46 µM | Potency [14] > 46 µM | outcome [6] | Potency [7] | activity change, negative = inhibition [8] -4.37% | Potency [9] | Potency [10] | Potency [11] | Potency [12] | Potency [13]
-4.04%: max response [8, 17]

COCCNc1ncncc1-c1ccccc1OC
16.6%: max response [8, 17]
20.6%: max response [8, 16]
inactive: Potency [1] > 11.4 µM | activity change, negative = inhibition [2] 0.174% | activity change, negative = inhibition [3] 6.41% | activity, negative = inhibition [4] 16.6% | Potency [5] > 46 µM | Potency [14] > 46 µM | outcome [6] | Potency [7] | activity change, negative = inhibition [8] 4.36% | Potency [9] | Potency [10] | Potency [11] | Potency [12] | Potency [13]

COc1cccc(Cn2c(=O)c(C)nc3cnc(Nc4ccccc4)nc32)c1
11.6%: max response [8, 16]
inactive: Potency [1] > 11.4 µM | activity change, negative = inhibition [2] -15.3% | activity, negative = inhibition [4] -3.72% | Potency [5] > 9.22 µM | Potency [14] > 46 µM | outcome [6] | Potency [7] | activity change, negative = inhibition [8] 0.284% | Potency [9] | Potency [10] | Potency [11] | Potency [12] | Potency [13]
9.21%: max response [8, 17]

COc1cccc(Cn2c(=O)c(-c3ccc(F)cc3)nc3cnc(N(C)C)nc32)c1
inactive: Potency [1] > 11.4 µM | activity change, negative = inhibition [2] 12% | activity change, negative = inhibition [3] 9.76% | activity, negative = inhibition [4] -3.48% | Potency [5] > 9.22 µM | Potency [14] > 46 µM | Potency [7] | activity change, negative = inhibition [8] 7.91% | Potency [9] | Potency [10] | Potency [11] | Potency [12] | Potency [13]
28.6%: max response [8, 17]
20.9%: max response [8, 16]

O=c1c(-c2cc(F)cc(F)c2)nc2cnc(Nc3ccccc3)nc2n1C[C@H]1CCCO1
inactive: Potency [1] > 11.4 µM | activity change, negative = inhibition [2] -3.83% | activity change, negative = inhibition [3] -13.7% | activity, negative = inhibition [4] 1.12% | Potency [5] > 9.22 µM | Potency [14] > 46 µM | outcome [6] | Potency [7] | activation [15] -17% | activity change, negative = inhibition [8] -10.6% | Potency [9] | Potency [10] | Potency [11] | Potency [13]
17.2%: max response [8, 16]
2.07%: max response [8, 17]
